Results filed as inconclusive are left out. Activity calls are given as the source filed them. Calls follow the shape of the dose curve; as a rule, active = well fitted inhibition curve with a large enough effect; inconclusive = small, poorly fitted or top-dose-only effect; inactive = flat fitted curve, though single readings scatter.
Potency is read from the fitted curve at half-maximal effect.

For one assay, the system named is ATS189. Nature of the assay: qHTS profiling for inhibitors of Plasmodium falciparum proliferation (AID 504749). Also: nearly all actives have a fitted effect of over 60% in size.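 As to activity, negative = inhibition: 0% = DMSO vehicle and full inhibition = artemisinin control.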 The following applies: P. falciparum in erythrocytes, SYBR Green DNA, 72 h; series mostly up to 28.7 µM; activity, negative = inhibition: at the top concentration. The procedure, abridged: (§1)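 Readout was DNA-dye fluorescence from lysed cultures, ex 485/em 535 nm. Parasitized red cells had grown 72 h with compound; data scaled between 0.29 uM artemisinin and DMSO wells and corrected using vehicle-only plates.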
Consider `CC[C@@]1(c2ccccc2)NC(=O)N(C)C1=O`, for which the “activity, negative = inhibition” value is 6.02% (inactive).
The same measure, in the same setting: under `CCOc1nc2cccc(C(=O)O)c2n1Cc1ccc(-c2ccccc2-c2nn[nH]n2)cc1` stands -24.5% (inactive); under `CC(CN1c2ccccc2Sc2ccccc21)N(C)C` (stereo not drawn), 12.7% (inactive).
Regarding `CC(C(O)c1ccc(O)cc1)N1CCC(Cc2ccccc2)CC1` (stereo not drawn), the Potency is 11.2 µM (active).
On to `Cc1cc(C(C#N)c2ccc(Cl)cc2)c(Cl)cc1NC(=O)c1cc(I)cc(I)c1O` (stereo not drawn), for which the “activity, negative = inhibition” value was -4.47% (inactive).
Take `O=S(=O)(O)c1cc(I)c(O)c2ncccc12`: the “activity, negative = inhibition” value was 1.24% (inactive).
On the same count and under the same terms, under `CCCCOC(=O)c1ccc(O)cc1` stands 12.5% (inactive); under `CCCCCCCCCCCCCCCC(=O)NCCO`, 22.1% (inactive).
Same read-out and setting: under `Cc1ccc(C(C)C)cc2c(C)ccc1-2` stands -15.5% (inactive); under `OCc1cc(C(O)CNCCCCCCOCCCCc2ccccc2)ccc1O` (stereo not drawn), -3.05% (inactive).
For `COC(=O)C1=C(C)NC(C)=C(C(=O)OC)C1c1ccccc1[N+](=O)[O-]`, the “activity, negative = inhibition” value is 16.7% (inactive).
Still for that read-out and setting: under `CN1CCN(C2Cc3ccccc3Sc3ccc(Cl)cc32)CC1` (stereo not drawn) stands -22.5% (inactive).
Same read-out and setting: then `Cc1c(Cl)cccc1Nc1ccccc1C(=O)O`, with 4.71% (inactive).
With `Cc1cc(N)c2ccccc2[n+]1CCCCCCCCCC[n+]1c(C)cc(N)c2ccccc21`, the Potency was 0.316 µM (active).
Consider `CC1=C(CC(=O)O)c2cc(F)ccc2/C1=C\c1ccc(S(C)=O)cc1` (stereo not drawn), for which the “activity, negative = inhibition” value is 9.56% (inactive).
The same measure, in the same setting: then `CC(C)(C)NCC(O)COc1ccc(NC(=O)NC2CCCCC2)cc1` (stereo not drawn), with 1.38% (inactive); and `O=C1NS(=O)(=O)c2ccccc21`, with -2.74% (inactive); and `NC1CCN(c2cccc(Cl)n2)CC1`, with -9.6% (inactive).
Turning to `CNCCCC1c2ccccc2C=Cc2ccccc21`, the “activity, negative = inhibition” value is -14.3% [at 12.8 µM] (inactive).
For `Cc1ccc2nc(N)[nH]c(=O)c2c1Sc1ccncc1`, the Potency was 8.91 µM (active).
Same read-out and setting: then `CC(C)(C)C(=O)C(Oc1ccc(Cl)cc1)n1ccnc1` (stereo not drawn), with 8.91 µM (active).
Same read-out and setting: under `CNC(=O)Oc1ccc2c(c1)[C@]1(C)CCN(C)[C@@H]1N2C` stands 2.24 µM (active).

A further assay has as its system ATS95. The assay is described as above. The following applies: P. falciparum in erythrocytes, SYBR Green DNA, 72 h; series mostly up to 28.7 µM; activity, negative = inhibition: at the top concentration. The procedure, abridged:
as §1
Take `CN(C)CCCN1c2ccccc2Sc2ccc(Cl)cc21`: the Potency is 11.2 µM (active).
With `CC[C@@]1(c2ccccc2)NC(=O)N(C)C1=O`, the “activity, negative = inhibition” value was -16.7% (inactive).
The same measure, in the same setting: under `CCCc1c(OCCCCc2nn[nH]n2)ccc(C(C)=O)c1O` stands -10.8% (inactive); under `Cc1cc(C(C#N)c2ccc(Cl)cc2)c(Cl)cc1NC(=O)c1cc(I)cc(I)c1O` (stereo not drawn), 3.25% (inactive).
Same read-out and setting: under `O=S(=O)(O)c1cc(I)c(O)c2ncccc12` stands -4.07% (inactive); under `CCCCOC(=O)c1ccc(O)cc1`, -1.75% (inactive); under `CCOC(CN1CCN(CC(C)C(=O)c2ccccc2)CC1)c1ccccc1` (stereo not drawn), -23.8% (inactive).
For `CCCCCCCCCCCCCCCC(=O)NCCO`, the “activity, negative = inhibition” value is 0.678% (inactive).
On the same count and under the same terms, under `Cc1ccc(C(C)C)cc2c(C)ccc1-2` stands -5.46% (inactive); under `OCc1cc(C(O)CNCCCCCCOCCCCc2ccccc2)ccc1O` (stereo not drawn), -23.5% (inactive).
Same read-out and setting: then `COC(=O)C1=C(C)NC(C)=C(C(=O)OC)C1c1ccccc1[N+](=O)[O-]`, with -6.29% (inactive).
On the same count and under the same terms, then `CN1CCN(C2Cc3ccccc3Sc3ccc(Cl)cc32)CC1` (stereo not drawn), with -27.2% (inactive).
`Cc1c(Cl)cccc1Nc1ccccc1C(=O)O`: the “activity, negative = inhibition” value was -0.962% (inactive).
Same read-out and setting: then `CC1=C(CC(=O)O)c2cc(F)ccc2/C1=C\c1ccc(S(C)=O)cc1` (stereo not drawn), with -0.343% (inactive); and `CC(C)(C)NCC(O)COc1ccc(NC(=O)NC2CCCCC2)cc1` (stereo not drawn), with -9.75% (inactive).
For the molecule `NC1CCN(c2cccc(Cl)n2)CC1`, the “activity, negative = inhibition” value is -17.7% (inactive).

The values are drawn from PubChem BioAssay (NCATS).
